GPT2 inh – Primary qHTS assay for inhibitors of Glutamate pyruvate transaminase 2 (GPT2) | Recombinant GPT2, coupled pyruvate oxidase/HRP Amplex Red fluorescence | Potency, µM (series often up to 57.7 µM), most hits filed as inhibitors | 0.25% of 100,000 active; active = well fitted inhibition curve with a large enough effect; note: nearly all actives have a fitted effect of over 60% in size
Target sequence (Q8TD30 whole entry, looked up): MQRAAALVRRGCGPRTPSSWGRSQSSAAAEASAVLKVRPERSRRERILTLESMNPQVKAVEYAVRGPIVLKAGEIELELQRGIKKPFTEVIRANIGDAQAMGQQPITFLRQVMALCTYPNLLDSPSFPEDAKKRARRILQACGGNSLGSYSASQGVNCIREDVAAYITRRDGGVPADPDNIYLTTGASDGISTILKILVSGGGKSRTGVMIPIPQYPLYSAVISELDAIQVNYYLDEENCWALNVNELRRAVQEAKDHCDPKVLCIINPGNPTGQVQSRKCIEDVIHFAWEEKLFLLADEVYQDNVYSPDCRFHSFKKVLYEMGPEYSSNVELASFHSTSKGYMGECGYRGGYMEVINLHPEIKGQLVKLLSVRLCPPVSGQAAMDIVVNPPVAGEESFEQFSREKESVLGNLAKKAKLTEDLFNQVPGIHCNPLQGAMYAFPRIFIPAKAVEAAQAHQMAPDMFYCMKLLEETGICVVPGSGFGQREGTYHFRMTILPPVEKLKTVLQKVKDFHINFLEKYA
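Fluorescence of coupled pyruvate oxidase/HRP/Amplex Red system (50uM Amplex, 30 min, dark) reports pyruvate formed by GPT2. Enzyme reaction: 10ng/uL GPT2, 2mM L-alanine, 250uM a-KG, 30 min room temperature, pH 7.5; 50uM AOA control.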
Each line names hits and unclear results; the compound was inactive in the other large screens; ! = not confirmed by another sample. The full list was thinned out, with hits kept by preference.

Cc1ccc(-c2cc(C(=O)N3CCN(c4ncccn4)CC3)c3cnn(C)c3n2)cc1	none
COc1cc(C(O)CO)ccc1O (stereo not given)	none
O=C1OCC2(CCN(Cc3ccn[nH]3)C2)N1CCN1CCOCC1 (stereo not given)	none
O=C(c1ccc(C(F)(F)F)cc1)N1CCCC(C(=O)N2CCCC(c3nc4ccncc4[nH]3)C2)C1 (stereo not given)	none
O=C(NCCc1ccccc1F)c1ccc2nc(-c3cccnc3Cl)oc2c1	none
O=C1C[C@@H](c2ccc(O)cc2)Oc2cc(O)cc(O)c21	none
CC(C)(C)C(=O)NC1CCN(Cc2ccc(-c3ccsc3)cc2)C1 (stereo not given)	none
c1coc(-c2nc3ccncc3[nH]2)c1	GPT2 inh 32µM!
COc1cccc(-c2ccc(CN3CCCC(NC(=O)c4cccc(Cl)c4)C3)cc2)c1 (stereo not given)	none
CC(C)NCC(O)c1ccc2ccccc2c1 (stereo not given)	none
COc1ccc(-c2cc(C(=O)NCc3ccc(F)cc3)c3cnn(C)c3n2)cc1	none
COc1ccccc1Nc1ccnc(N2CCC(C(=O)NCCc3ccc(F)cc3)CC2)n1	none
COc1ccccc1-c1ccc(C(=O)N2CCC(NC(=O)NC3CCCC3)CC2)cc1	none
COc1ccc(NC(=O)c2cc3c(n2C)CCN(Cc2ccc(F)cc2)C3)cc1	none
COc1cccc(-c2cccc(C(=O)N3CCN(C(=O)c4ccc(C(F)(F)F)cc4)CC3)c2)c1	none
O=C(Nc1cccc(Cl)c1)c1nc2sccn2c1-c1ccncc1	none
COc1ccc(C(=O)N2C[C@H](C(N)=O)[C@H]3c4ccccc4N(C)C(=O)[C@]32C)cc1OC	none
COc1ccc2cc(C(=O)N3CCC(Cc4ccc(C(=O)NC5CC5)cc4)CC3)[nH]c2c1	none
O=C(CCCN1CCN(c2ccc(F)cc2)CC1)NC1c2ccccc2CSc2ccccc21 (stereo not given)	GPT2 inh 1.2µM
CNC(=O)COC(=O)N1CCC(CCc2ccc(Cl)cc2)CC1	none
Cc1cc(C(=O)NC2CCCN(c3ccnc4ccnn34)C2)ccc1Cl (stereo not given)	none
CCCc1nnc(C[C@@H]2C[C@@H](C(C)C)[C@H](CNc3cccnc3)C=C2C)o1	GPT2 inh 10µM
O=C(NC1CCN(c2nccc(Nc3ccccc3Cl)n2)CC1)c1ccccc1Cl	none
O=C(NCc1ccc(C(F)(F)F)cc1)c1nc2cccnc2n(CCc2ccccc2)c1=O	none
Cc1ccc(Nc2ccnc(N3CCCC3C(=O)N3CCC(c4ccccc4)CC3)n2)cc1 (stereo not given)	none
CN(C)CCCN1c2ccccc2Sc2ccc(C(F)(F)F)cc21	none
O=C(c1ccc(C(F)(F)F)cc1)N1CCN(C(=O)c2nc3cccnc3n(CCc3ccccc3)c2=O)CC1	none
COc1cccc(-c2cccc(C(=O)N3CCCC3C(=O)NCc3cccc(F)c3)c2)c1 (stereo not given)	none
CCn1nccc1C(=O)N1CC(Oc2ccc(-c3noc(-c4cccnc4)n3)cc2)C1	none
CCCC1CN(Cc2ccccc2)[S+](=O)([O-])c2cccnc2O1 (stereo not given)	none
CN1CCOc2c(C(=O)NCc3cccnc3)cc(-c3ccc(N4CCOCC4)cc3)cc21	none
NC[C@H](O)c1ccc(O)c(O)c1	GPT2 inh 10µM!
Cn1c([C@H]2CCN(Cc3ncc[nH]3)C2)nc2ccccc21	none
CCN(CC)C(=O)/C(C#N)=C/c1cc(O)c(O)c([N+](=O)[O-])c1	GPT2 inh 8.9µM
COc1ccccc1Nc1ccnc(N2CCC(C(=O)NCCCc3ccccc3)CC2)n1	none
C=C[C@H]1[C@H](O[C@@H]2O[C@H](CO)[C@@H](O)[C@H](O)[C@H]2O)OC=C(C(=O)OC)[C@H]1C[C@@H]1c2cc(O)c(O)cc2CCN1C(C)=O	GPT2 inh 3.2µM
O=C(/C=C/c1ccc(O)c(O)c1)OCCc1ccccc1	none
O=C(C[C@@H]1CCNC[C@@H]1Cc1cc(-c2ccccc2)on1)N1CCc2ccccc2C1	none
CN1C[C@@H](NC(=O)c2ccc3c(c2)OCO3)C[C@H]1c1nc(-c2ccc(Cl)cc2)no1	none
COC(=O)CNC(=O)C1CCCN(c2nccc(Nc3ccc(OC)cc3)n2)C1 (stereo not given)	none
CCN(CC)Cc1ccc2cc(COC(=O)Nc3ccc(C(=O)NO)cc3)ccc2c1	GPT2 inh 15µM
COc1ccc(-c2nn(-c3cc(C)ccc3C)c(OC(C)=O)c2-c2ccc(NC(C)=O)cc2)c(OC)c1	GPT2 inh 2.8µM
O=C(NCc1cccnc1)c1cn2cc(-c3ccccc3)sc2n1	none
O=C(NCc1cccs1)c1ccc2nnc(-c3ccc(Cl)cc3)n2c1	none
COc1cc(CNc2nccc3c(=O)cc(N4CCOCC4)oc23)cc(OC)c1	none
O=C(Nc1cc(-c2ccccn2)nn1-c1ccccc1)c1cccc(Cl)c1	none
COc1ncccc1-c1nc2cc(C(=O)Nc3ccc(C)cc3)ccc2o1	none
O=C(Nc1ccccc1)N1CCCC(C(=O)N2CCC(c3ccccc3)CC2)C1 (stereo not given)	none
Cc1ccc(Nc2ccnc(N3CCC(N[S+](=O)([O-])c4cccs4)CC3)n2)cc1	none
O=C(NCc1ccc(Cl)cc1)c1ccc2nnc(CC3CC3)n2c1	none
O=C(NC1CCN(Cc2cccc(-c3ccc(F)c(F)c3)c2)CC1)c1ccc(F)cc1	none
c1coc(-c2nc3ncccc3[nH]2)c1	none
CC1(C)OC2=C(C(=O)c3ccccc3C2=O)[C@H](NCc2ccccc2)[C@H]1O	GPT2 inh 14µM
Cc1ccc(Nc2ccnc(N3CCCC(C(=O)NCc4cccc(F)c4)C3)n2)cc1 (stereo not given)	none
O=C(NCc1ccccc1)c1ccccc1OC1CN(Cc2cccc(C(F)(F)F)c2)C1	none
Cc1nnc(SCC2=C(C(=O)O)N3C(=O)[C@@H](NC(=O)Cn4cnnn4)[C@H]3SC2)s1	none
CC(CN1c2ccccc2Sc2ccccc21)N(C)C (stereo not given)	GPT2 inh 10µM!
O=C1c2ccccc2-[n+]2ccc3c([nH]c4ccccc43)c21	GPT2 inh 0.27µM
O=C(Nc1cc(C2CC2)nn1-c1ccccc1)c1ccccc1F	none
Cc1cc(C)cc(-c2ccc(CN3CCCC3C(=O)N3CCOCC3)cc2)c1 (stereo not given)	none
COc1ccc(CN[C@@H]2C=C[C@@H](c3c(C)nn(-c4ccccc4)c3C)C2)cc1	none
Cc1ccc(NC(=O)C2CCN(c3ccnc4ccnn34)CC2)cc1	none
Oc1ccc(C(O)CNCCCCCCNCC(O)c2ccc(O)c(O)c2)cc1O (stereo not given)	none
Cn1c(C(=O)Nc2ccc(N3CCOCC3)cc2)cc2c1CCN(Cc1ccccc1)C2	GPT2 inh 22µM
CCCc1nnc(C[C@@H]2C[C@@H](C(C)C)[C@H](CO)C=C2C)o1	none
COc1ccc(F)cc1-c1cccc(C(=O)NCCN[S+](=O)([O-])c2ccc(C)cc2)c1	none
CN1Cc2sccc2C(c2ccc(O)c(O)c2)C1 (stereo not given)	GPT2 inh 4µM
CNC[C@H](O)c1cccc(O)c1	none
COc1ccccc1Nc1ccnc(N2CCC(C(=O)NCCSC)CC2)n1	none
CC(=O)Nc1ccc(NC(=O)c2cc3c(n2C)CCN(Cc2ccccc2)C3)cc1	none
CN(C)c1cccc(-c2c3c(=O)n(-c4ccccc4Cl)[nH]c3cc(=O)n2C)c1	GPT2 inh 15µM!
COc1ccc(NC(=O)c2ccc3c(c2)N(C(=O)c2ccc(OC)cc2)CC3)cc1	none
CN1C(=O)Cc2ccccc2C1C(=O)N1CCN(c2ccc(F)cc2)CC1 (stereo not given)	none
O=c1cc(O)cc(/C=C/c2ccc(O)c(O)c2)o1	GPT2 inh 6.3µM
CCCCCNC(=O)C1CCCN1c1nccc(Nc2ccc(C)cc2)n1 (stereo not given)	none
COc1ccc(Nc2ccnc(N3CCN(C(=O)c4cccc(OC)c4)CC3)n2)cc1	none

Assay outcomes deposited in PubChem by National Center for Advancing Translational Sciences (NCATS).
